Results filed as inconclusive are left out. Entries that show only a call come without a potency. Active and inactive are the calls of the source. Calls follow the shape of the dose curve; as a rule, active = well fitted cell-killing curve with a large enough effect; inconclusive = small, poorly fitted or top-dose-only effect, or effect the other way; inactive = flat fitted curve, though single readings scatter.
Experiment: qHTS for Inhibitors of Ubiquitin-specific Protease USP2a Using CHOP2 as the Reporter: Cytotox Assay (AID 652170); also: nearly all actives have a fitted effect of over 70% in size
Conditions: HCT116 viability, CellTiter-Glo luminescence, 72 h; series mostly up to 46.1 µM
Text: Homeostasis of cellular proteins is maintained through a combination of synthesis and degradation. The pathway that accounts for the majority of protein degradation is the ubiquitin-proteasomal pathway. Ubiquitin (Ub) is highly conserved in all cells and the generation of a multi-Ub chain typically targets proteins for degradation by the proteasome. However, ubiquitination is highly reversible and dynamic. Deubiquitination, the reverse process, is catalyzed through the action of enzymes referred to as isopeptidases or deubiquitinating enzymes (DUBs). This group of enzymes is collectively responsible for maintaining adequate pools of free ubiquitin and regulating the ubiquitination status of cellular proteins. The class of DUBs referred to as the ubiquitin-specific proteases (USP) family functions endoproteolytically to cleave Ub chains from a wide range of protein substrates. USP2a deubiquitinates fatty acid synthase (FASN) which has recently been identified as an emerging oncology target. To identify inhibitors of USP2a a cell-free qHTS assay was employed. Confirmed qHTS active compounds were tested for cytoxicity in HCT116 cells (human colon cancer cells) using the Cell Titer Glo luciferase-coupled ATP detection system from Promega. This assays monitors cell proliferation by quantitating the amount of ATP present by luciferase, which in the presence of ATP converts […]. A compound that inhibits cell proliferation would result in a decrease in luminescence. The data were normalized to control columns representing maximum signal (cells with DMSO) and background (no cells with DMSO). The cells were cultured in DMEM with 10% FBS and plated in white solid-bottom tissue-culture treated plates. NIH Molecular Libraries Probe Centers Network [MLPCN] NIH Chemical Genomics Center [NCGC] MLSCN Grant: MH079852 PI Name: Benjamin Nicholson, Progenra Inc, Malvern, PA
5 uL of HCT116 (600 cells/well) were plated into a 1536 well plate and then incubated for 6 hr at 37 deg C, 5% CO2. Compounds are added through pinning before the plate is incubated for 72 hr at 37 deg C, 5% CO2. Then, 3 uL of Cell Titer Glo is added, the plate is left at RT for 10 min, before luminescence is detected using the ViewLux.
For `CC(=O)Nc1ncc(S(=O)(=O)Nc2cnccc2C(=O)Nc2nc(-c3ccccc3)cs2)s1`, the Potency was “inactive”. For `O=S(=O)(Nc1nccs1)c1ccc(Nc2nc(-c3ccc(-c4ccccc4)cc3)cs2)cc1`, the Potency was “inactive”. With `COc1cccc(S(=O)(=O)Nc2cnccc2C(=O)Nc2nc(-c3ccccc3)cs2)c1` the Potency was 23.5 µM (active). For `O=C(Nc1ccc(S(=O)(=O)Nc2nccs2)cc1)c1ccc2ccccc2c1`, the Potency was “inactive”. In the case of `Cc1ccc(S(=O)(=O)Nc2ccccc2C(=O)Nc2cnc(-c3ccccc3)cn2)cc1`, the Potency is reported as 16.6 µM (active). With `N#Cc1cnc(NS(=O)(=O)c2ccc(NC(=O)Cc3ccc(F)c(Cl)c3)cc2)s1` the Potency was “inactive”. For `COCOC1CCC(C(=O)Nc2ccc([S+](=O)([O-])Nc3nccs3)cc2)CC1` (stereo not given), the Potency was “inactive”. For `Cc1ccc(S(=O)(=O)Nc2ccc(Cl)c(C(=O)Nc3nc(-c4ccccc4)cs3)c2)cc1`, the Potency was “inactive”. With `O=C(Nc1ccc(S(=O)(=O)Nc2nccs2)cc1)c1ccc(-c2ccccc2)cc1` the Potency was “inactive”. In the case of `CCC(=O)OC1CCC(C(=O)Nc2ccc([S+](=O)([O-])Nc3nccs3)cc2)CC1` (stereo not given), the Potency is reported as “inactive”. In the case of `Cc1ccc(-c2cc(C(=O)Nc3cccc(S(=O)(=O)Nc4nccs4)c3)c3ccccc3n2)cc1C`, the Potency is reported as “inactive”. For `CN(Cc1nccs1)S(=O)(=O)c1ccc(Nc2nc(-c3ccccc3)cs2)cc1`, the Potency was “inactive”. In the case of `Cc1ccc(-c2cc(C(=O)Nc3ccc4[nH]ccc4c3)c3ccccc3n2)cc1C`, the Potency is reported as “inactive”. In the case of `CCCc1ccc(-c2csc(NC(=O)c3ccncc3NS(=O)(=O)c3ccc(C)cc3)n2)cc1`, the Potency is reported as 20.9 µM (active). In the case of `Cc1ccc(-c2cc(C(=O)Nc3ccc(C(F)(F)F)cc3)c3ccccc3n2)cc1C`, the Potency is reported as “inactive”. With `Cc1ccc(-c2csc(NC(=O)c3ccncc3NS(=O)(=O)c3ccc(C)cc3)n2)cc1` the Potency was 14.8 µM (active). In the case of `CCCOC1CCC(C(=O)Nc2ccc([S+](=O)([O-])Nc3nccs3)cc2)CC1` (stereo not given), the Potency is reported as “inactive”. In the case of `O=C(Nc1nc(-c2ccccc2)cs1)c1ccncc1NS(=O)(=O)c1ccccc1F`, the Potency is reported as “inactive”. With `CCCCC1CCC(C(=O)Nc2ccc(S(=O)(=O)Nc3nccs3)cc2)CC1` (stereo not given) the Potency was “inactive”. For `O=C(Nc1nc(-c2ccccc2)cs1)c1ccncc1NS(=O)(=O)c1ccc(F)c(F)c1`, the Potency was “inactive”. For `Cc1ccccc1S(=O)(=O)Nc1cnccc1C(=O)Nc1nc(-c2ccccc2)cs1`, the Potency was 18.7 µM (active). With `O=C(Nc1ccc(S(=O)(=O)Nc2ncc(-c3ccccc3)s2)cc1)c1ccc2ccccc2c1` the Potency was “inactive”. With `Cc1ccc(C(=O)Nc2ccc(S(=O)(=O)Nc3nccs3)cc2)cc1C` the Potency was “inactive”. With `Cc1ccc(S(=O)(=O)Nc2cnccc2C(=O)Nc2nc(-c3cccnc3)cs2)cc1` the Potency was “inactive”. With `Cc1ccc(S(=O)(=O)Nc2cnccc2C(=O)Nc2nc(-c3ccccc3)cs2)cc1` the Potency was 18.7 µM (active). In the case of `Cc1ccc(-c2cc(C(=O)Nc3ccc(Cl)cc3)c3ccccc3n2)cc1C`, the Potency is reported as “inactive”. With `CC(C)(C)NC(=O)N1CCC(C(=O)Nc2ccc([S+](=O)([O-])Nc3nccs3)cc2)CC1` the Potency was “inactive”. With `Cc1ccc(S(=O)(=O)Nc2ccccc2C(=O)Nc2ncc(-c3ccccc3)o2)cc1` the Potency was 4.69 µM (active). With `CNS(=O)(=O)c1ccc(NC(=O)c2cc(-c3ccc(C)c(C)c3)nc3ccccc23)cc1` the Potency was “inactive”. With `Cc1ccc(-c2cc(C(=O)Nc3cccnc3)c3ccccc3n2)cc1C` the Potency was “inactive”. With `O=S(=O)(Nc1nccs1)c1ccc(Nc2nc(-c3ccc(F)cc3)cs2)cc1` the Potency was “inactive”. In the case of `O=C(Nc1nc(-c2ccc(F)cc2)cs1)c1ccncc1NS(=O)(=O)c1ccc(F)cc1`, the Potency is reported as “inactive”. For `CCN(CC)C(=O)C1CCC(C(=O)Nc2ccc([S+](=O)([O-])Nc3nccs3)cc2)CC1` (stereo not given), the Potency was “inactive”. With `Cc1ccc(-c2cc(C(=O)Nc3ccc(S(=O)(=O)O)cc3)c3ccccc3n2)cc1C` the Potency was “inactive”. In the case of `Cc1ccc(S(=O)(=O)Nc2cnccc2C(=O)Nc2nc(-c3ccc(Oc4ccccc4)cc3)cs2)cc1`, the Potency is reported as 20.9 µM (active). In the case of `Cc1ccc(S(=O)(=O)Nc2cnccc2C(=O)Nc2nc(-c3ccc(F)cc3)cs2)cc1`, the Potency is reported as 20.9 µM (active). For `Cc1ccc(-c2cc(C(=O)Nc3ccc(S(N)(=O)=O)cc3)c3cccc(C)c3n2)cc1C`, the Potency was “inactive”. In the case of `COc1ccc(C(=O)Nc2nc(-c3ccccc3)cs2)c(NS(=O)(=O)c2ccc(C)cc2)c1`, the Potency is reported as 13.2 µM (active). With `Cc1ccc(-c2cc(C(=O)NCc3ccc(S(N)(=O)=O)cc3)c3ccccc3n2)cc1C` the Potency was “inactive”. In the case of `Cc1ccc(-c2csc(Nc3ccc(S(=O)(=O)Nc4nccs4)cc3)n2)cc1C`, the Potency is reported as “inactive”.
Potency is read from the fitted curve at half-maximal effect.
